Compound activity as filed in PubChem.
WNV NS2B-NS3 inh = inhibitors of WNV NS2B-NS3 protease, primary screen, biochemical, fluorogenic substrate | z-score (concentration not given with the values) | 65,000 compounds, 0.18% hits | fluorogenic substrate Ex360/Em465; active compounds read low | AID 577, 2007; in the data active = z-score below about -3
M1 ag = M1 muscarinic receptor agonists, primary screen, CHO-M1 cells, Fluo-4 calcium, agonist mode | Fluo-4 calcium fluorescence; active compounds read high | B-score at 10 µM | 64,000 compounds, 3% hits;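 active = fluorescence rise, raw or as B-score row- and column-corrected plate score, outside the 99.7% band of its plate's samples, either direction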
BAP1 inh = inhibitors of BAP1 deubiquitinase, primary screen, biochemical, Ub-AMC fluorescence, kinetic; Ubiquitin carboxyl-terminal hydrolase BAP1 (Homo sapiens), Q92560; recombinant BAP1, Ub-AMC hydrolysis fluorescence kinetic; active compounds read low; calls only at 20 µM; 72,000 compounds, 0.48% hits; AID 436, 2006;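 active = activity remaining at or below 50% of control, provided the compound also passes the data quality filters; inactive = the rest, including low values that fail the filters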;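 note: 100% = DMSO wells rate and 0% = substrate alone blank rate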
Target sequence (Q92560 whole entry, looked up): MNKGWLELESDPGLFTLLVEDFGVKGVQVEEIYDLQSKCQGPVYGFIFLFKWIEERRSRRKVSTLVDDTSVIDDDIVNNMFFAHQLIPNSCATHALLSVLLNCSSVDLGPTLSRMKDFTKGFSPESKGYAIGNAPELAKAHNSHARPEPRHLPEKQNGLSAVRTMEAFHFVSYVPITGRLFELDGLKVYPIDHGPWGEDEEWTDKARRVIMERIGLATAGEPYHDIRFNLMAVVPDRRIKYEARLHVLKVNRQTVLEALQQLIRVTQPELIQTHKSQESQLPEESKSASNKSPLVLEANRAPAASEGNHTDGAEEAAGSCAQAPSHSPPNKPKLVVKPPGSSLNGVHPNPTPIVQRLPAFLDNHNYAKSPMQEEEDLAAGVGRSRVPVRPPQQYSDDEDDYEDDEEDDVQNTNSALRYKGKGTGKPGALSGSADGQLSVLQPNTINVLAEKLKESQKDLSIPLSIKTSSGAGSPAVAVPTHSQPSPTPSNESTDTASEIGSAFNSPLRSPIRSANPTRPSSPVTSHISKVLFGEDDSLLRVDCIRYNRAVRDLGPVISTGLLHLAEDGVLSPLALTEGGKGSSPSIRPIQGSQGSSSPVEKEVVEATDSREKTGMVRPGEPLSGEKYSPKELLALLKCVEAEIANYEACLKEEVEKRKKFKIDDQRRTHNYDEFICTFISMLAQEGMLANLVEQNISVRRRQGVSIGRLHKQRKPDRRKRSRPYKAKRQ
A340 absorber = compound light absorbance at 340 nm, profiling panel, artefact control, biochemical, MLSMR library, data from PS, PMK, MK assays; fold change at 10 µM; compound absorbance at 340 nm, fold over control; 65,000 tested, under 10 active;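 active = at 10 µM dose, initial 340 nm absorbance at least 2 fold that of control wells; inactive = change under 2 fold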;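 note: initial absorbance extrapolated from kinetic A340 decline of NADH oxidation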
Autofluor 339 = intrinsic fluorescence of library compounds, ex339/em460 – biochemical, MLSMR library, data from DPM-DC assay, artefact control, profiling panel | compound autofluorescence, ex339/em460 nm, NADH buffer; active compounds read high; 1 = no-compound wells, NADH background | fluorescence fold increase at 10 µM | 65,000 compounds, 5.5% hits | AID 709, 2007;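 active = at 10 µM, mean starting fluorescence two-fold or more over control wells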;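 note: signal is the first read of a kinetic run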
M1 antag = antagonists of rat M1 muscarinic receptor. Muscarinic acetylcholine receptor M1 (Rattus norvegicus), P08482. 64,000 compounds, 3.4% hits. AID 628, 2007. CHO-M1 cells, Fluo-4 calcium, ACh EC80 antagonist mode; active compounds read low. B-score at 10 µM;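 active = calcium fluorescence response, raw or row-and-column corrected B-score, differing from the plate sample mean either way at a set confidence level, mostly lower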
* = called active by the depositor; i = inactive; nt = no result given; + = active, no number. Compounds with a hit are over-represented: about 9.7% of the library has one in this group of screens.

SMILES	WNV NS2B-NS3 inh	M1 ag	BAP1 inh	A340 absorber	Autofluor 339	M1 antag
O=C(c1ccco1)N1CCN(C(=O)c2cc3c(s2)-c2ccccc2OC3)CC1	3.1	-2	nt	1.1	2.4*	-0.54
COc1ccc(NCc2cc3ccccc3[nH]c2=O)cc1	-0.73	-1	i	1.1	1.2	0.96
CCOC(=O)C1=C(C)NC(=O)NC1c1ccc(OC)c(Cl)c1 (stereo not given)	1.2	0.099	i	1	1.1	-0.15
COc1ccc(-c2[nH]nc3oc(=O)cc(C)c23)cc1	-0.36	-0.064	i	1	2.2*	0.95
CC(C)c1nc2sc3c(SCC(=O)NCc4ccco4)ncnc3c2c2c1CCC2	1.1	-0.03	nt	1.1	1.1	-0.26
COC(=O)C1=CN(C)C=C(C(=O)OC)C1c1ccccc1Cl	4.8	1.1	nt	1.1	3.9*	-0.51
CC(=O)Nc1nc2ccc(-c3nc4ccccc4o3)cc2s1	2.4	-0.27	i	1.1	2.2*	-1
COC(=O)c1ccccc1NC(=O)CN1C(=O)C2CCCN2c2ncc(Cl)cc21 (stereo not given)	-0.05	1.1	nt	1.1	2.1*	0.79
Cc1ccc(C(=O)Nc2nc(C34CC5CC(CC(C5)C3)C4)cs2)cc1	nt	nt	i	nt	nt	nt
O=C1CC(c2ccccc2)CC(O)=C1C=NCCN1CCNCC1 (stereo not given)	-0.74	0.21	i	1	0.98	-0.39
CCN1C(=O)c2cccc3c(NC(=O)c4ccc(Cc5ccccc5)cc4)ccc1c23	nt	nt	i	nt	nt	nt
CC(C)CCn1cnc2c([nH]c3cccc(Cl)c32)c1=O	0.18	-1	i	1.1	1.2	-0.23
O=C(CCN1C(=O)c2ccccc2C1=O)Oc1ccc2c(c1)oc(=O)c1ccccc12	nt	nt	i	nt	nt	nt
CN1CCN(CCCNC(=O)c2cc3c(-c4ccc(Cl)cc4)nn(C)c3s2)CC1	0.61	0.14	i	1.1	2.1*	-0.88
O=C(NCCCN1CCOCC1)c1cc2cc(Cl)cc(Cl)c2oc1=O	-0.45	0.0019	i	1.1	1.2	-0.45
COc1ccc(C(=O)Nc2cccc(NC(=O)c3ccco3)c2)cc1OC	nt	nt	i	nt	nt	nt
CCOC(=O)N1CCC(NC(=O)Cn2c3c(c(-c4ccccc4Cl)cc2=O)CCC3)CC1	-0.21	-0.63	i	1	2.2*	-0.12
COc1ccc(CCN(Cc2cc3cc4c(cc3[nH]c2=O)OCO4)C(C)=O)cc1OC	-0.43	-1.9	nt	1.1	2.7*	1
N#Cc1ccc(-c2ccco2)nc1SCc1ccccc1	1.5	nt	i	1.1	2.1*	nt
CN(C(=O)c1cccnc1)c1nnc(-c2ccccn2)s1	2.1	-1	i	0.94	2.2*	-0.23
COC(=O)CSc1nc(-c2cccs2)ccc1C#N	0.7	0.48	i	1.1	2.3*	0.11
O=c1[nH]c2cc3c(cc2cc1CN(Cc1cccs1)Cc1nnnn1Cc1ccco1)OCCO3	-0.57	0.13	i	1	2.4*	-0.016
CC(CN(C)Cc1ccccc1)OC(=O)c1cccs1 (stereo not given)	-0.46	-0.013	i	1	0.99	-0.76
O=c1c2[nH]c3ccccc3c2ncn1CCN1CCCCC1	-0.34	-0.16	i	1	2.1*	-1.2
COC(=O)c1ccc2c(=O)n(CCCCCC(=O)NCc3ccccn3)c(=O)[nH]c2c1	0.47	-0.012	nt	1	2.5*	-0.37
SMILES	WNV NS2B-NS3 inh	M1 ag	BAP1 inh	A340 absorber	Autofluor 339	M1 antag
Cc1cc(C)n2cc(CSc3nnnn3-c3ccccc3C)nc2n1	1.8	-0.31	i	1	2.1*	-0.23
COC(=O)c1[nH]c2cccc(OC)c2c1NC(=O)CN1CCOCC1	-1.3	0.17	i	1.1	2.9*	0.27
CCOC(=O)c1ccc2nc(NC(=O)C(C)C)sc2c1	-0.45	-0.63	i	1	1.1	-1.3
CCOC(=O)c1ccc(NC(=O)N2CCN(c3ccccn3)CC2)cc1	0.2	0.82	i	1	1.2	0.0017
O=c1c2ccccc2ncn1Cc1ccco1	-1.2	0.16	i	1	1.1	0.34
CCOC(=O)CC1(C)NC(=O)c2c(C)sc(C(=O)OCC)c2N1 (stereo not given)	1.9	0.6	nt	1.1	3.9*	1
COc1cc(Cn2c(N)c(C#N)c3nc4ccccc4nc32)cc(OC)c1	0.26	-0.62	nt	1	3.9*	0.12
CCOC(=O)C1CCN(Cc2c(F)cccc2Cl)CC1	-0.09	-0.75	i	1.1	1.1	0.13
Cc1nc(NCC2CCCO2)[nH]c(=O)c1CCC(C)C (stereo not given)	-0.44	-0.41	i	1	1.1	0.61
CN1CCN(Cc2cc(=O)oc3ccc(Cl)cc23)CC1	0.76	0.36	i	1	1.1	0.068
CN(C(=O)c1cccc(C#N)c1)c1nnc(-c2ccncc2)s1	-1.8	-0.55	i	1	2.4*	-0.021
Cc1ccc(CCNC(=O)c2coc3nc4ccccc4nc23)cc1	-0.95	-1.3	nt	1	2.3*	0.042
Cc1cc([N+](=O)[O-])cc2sc(NC(=O)C3CCCCC3)nc12	nt	nt	i	nt	nt	nt
O=C(c1ccco1)N1CCN(c2ncnc3c2cnn3-c2ccccc2)CC1	-0.23	0.25	i	1	1.1	-0.25
Cc1nnc(SCC(=O)c2cc(C)n(-c3c(C)n(C)n(-c4ccccc4)c3=O)c2C)s1	0.93	0.93	i	1	0.95	-1.5
CCOC(=O)C1CCN(c2c(NCCCN(CC)c3ccccc3)c(=O)c2=O)CC1	-0.37	0.025	i	0.99	1.1	-1
N#Cc1nc(-c2ccccc2F)oc1N1CCCC1	1.4	0.082	nt	1.1	3.6*	0.71
O=C1c2cccc([N+](=O)[O-])c2C(=O)N1c1ccccn1	nt	nt	i	nt	nt	nt
COCCCNC(=O)c1c(N)n(/N=C/c2cccnc2)c2nc3ccccc3nc12	-0.37	4.1	i	1.1	2.3*	-0.81
O=c1c2cc(N3CCOCC3)ccc2[nH]c(=S)n1CCCN1CCCCC1	0.42	0.49	i	1	2.1*	-0.2
Nc1ncnc2c1ncn2[C@@H]1O[C@H](CO)[C@@H](O)[C@H]1O	-2.3	13*	i	0.99	1.1	-0.35
CCCCNC(=O)c1sc(=S)n2c1[nH]c(=O)c1ccccc12	1.6	-0.72	i	1.1	1.1	-1.1
COc1ccccc1NC(=O)c1sc2nc(-c3ccco3)ccc2c1N	0.38	11	i	1.1	3.8*	1.6
Cn1c(Cl)cnc1-c1cc(=O)c2cc(Cl)ccc2o1	nt	nt	i	nt	nt	nt
COC(=O)c1[nH]c2cccc(OC)c2c1NC(=O)CN1CC2(C)CC1CC(C)(C)C2 (stereo not given)	-0.22	0.3	i	1	2*	-0.00045
COC(=O)c1ccccc1NC(=O)n1cc(C)cn1	1.5	0.34	i	1.1	3.6*	0.8
